The text below walks through data of PubChem BioAssay AID2501 (Southern Research Specialized Biocontainment Screening …, 2010).

Where “and” joins values, the source holds several entries; their conditions need not be identical. Equal values may be shown once. Among all 2,200 compounds or so, about 1,200 (55%) were called active. No cut-off is given here; in the data, nearly all actives have IC50 up to about 92 µM. So high a share suggests a set chosen from earlier hits. The list shows a part of the results. Where only a bound is given, the exact number is not on record here.

The term IC50 denotes the concentration at which inhibition is half-maximal.

This test is described as follows: counter assay for TAg ATPase ADP read-out – biochemical, ADP-Hunter, fluorescence, counter-screen (AID 2501).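 For inhibition: higher means more inhibition.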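 Note: purified T antigen ATPase.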 As to conditions: series mostly up to 100 µM.
`CC(C)(C)NC(=O)COC(=O)c1cc(F)c(F)cc1Cl`: the IC50 entry was “inactive”.

As for `O=C1OCC(CO)(CO)N=C1NNc1ccccc1Cl`, the half-inhibitory concentration (IC50) is 9.24 µM (active).

With `O=C(CNC(=O)c1ccccc1)OCc1ccc([N+](=O)[O-])cc1`, the IC50 result is “inactive”.

In the case of `CCS(=O)(=O)C1=NN2C(=N)/C(=C\c3ccc(SCc4ccco4)o3)C(=O)N=C2S1`, the IC50 result was “inactive”.

With `CCOC(=O)N1[C@@H]2C=C(C)[C@@H]2[C@@H]2[C@@H](C)C(=O)N21`, the IC50 entry is “inactive”.

Consider `CCOC(CNC(=O)C1CCN(S(=O)(=O)c2ccc3nc4c(c(C(=O)O)c3c2)CCCCC4)CC1)OCC`, for which the IC50 result was “inactive”.

Consider `CC(=O)Oc1cc2oc(=O)cc(C)c2cc1OC(C)=O`, for which the IC50 is 10.8 µM (active).

For `Oc1ccc(-c2[nH]ncc2-c2cccc3cccnc23)c(O)c1`, the half-maximal inhibitory concentration (IC50) is 18.1 µM (active).

`O=[N+]([O-])c1ccc(N2CCN(c3ccc(O)cc3)CC2)cn1`: the IC50 was 5.49 µM (active).

For `N#CC1(NC(=O)COC(=O)c2cc(O)c3ccccc3c2O)CCCCC1`, the IC50 entry is “inactive”.

As for `OCCc1c[nH]c2ccc(C(F)(F)F)cc12`, the IC50 result was “inactive”.

As for `COc1cc(/C=N/NC(=O)c2cccc([N+](=O)[O-])c2)ccc1O`, the concentration for half-maximal inhibition (IC50) is 2.38 µM (active).

For `COc1cc(/C=N/NC(=O)c2cnccn2)ccc1O`, the half-inhibitory concentration (IC50) is 3.09 µM (active).

With `NC(=O)/C(=C/c1ccco1)C(N)=S`, the IC50 result was “inactive”.

Take `NC(=O)C(Cc1ccccc1)N1C(=O)c2ccccc2C1=O` (configuration not stated): the IC50 entry is “inactive”.

For the compound `NS(=O)(=O)c1ccc(N/N=C/c2ccc[nH]2)c([N+](=O)[O-])c1`, the IC50 is 14.6 µM (active).

On to `COc1ccc(NC(=O)N2CCCc3cc(C)ccc32)c(OC)c1`, for which the IC50 entry was “inactive”.

For the compound `O=C(CS(=O)(=O)c1ccccc1)c1cc2cc(F)ccc2oc1=O`, the IC50 entry was “inactive”.

As for `COc1ccc(NC2CCCN(C(=O)CSc3ccccc3)C2)cc1` (configuration not stated), the concentration for half-maximal inhibition (IC50) is 4.76 µM (active).

`Cc1ccc2nc(-c3ccccn3)c(NC3CCCC3)n2c1`: the IC50 is 10.1 µM (active).

`Cc1cc(C)c2c(CCl)cc(=O)oc2c1`: the IC50 result is “inactive”.

On to `O=C(Cc1nnc(NC(=O)c2ccccc2)s1)N/N=C\c1ccc(O)c(O)c1`, for which the IC50 was 1.55 µM (active).

Consider `CCCCSc1cc(C)nc(N)n1`, for which the IC50 entry is “inactive”.

With `Cc1oc2c(O)c(O)ccc2c(=O)c1-c1cnn(-c2ccccc2)c1`, the 50% inhibitory concentration (IC50) is 9.31 µM (active).

In the case of `COc1cc(C2C(C#N)=C(N)Oc3n[nH]c(-c4cccnc4)c32)cc(Br)c1O` (configuration not stated), the IC50 is 16.7 µM (active).

As for `C=Cc1ccc2c(c1)OCCOCCOCCOCCOCCO2`, the IC50 entry was “inactive”.

As for `O=C(OC1CCCCC1=O)c1cc(=O)c2ccccc2o1` (configuration not stated), the IC50 entry is “inactive”.

As to `CCOc1ccc(NCc2nnc(SCC(=O)Nc3cc(C)on3)n2-c2ccc(OC)cc2)cc1`, the half-maximal inhibitory concentration (IC50) was 13.5 µM (active).

On to `CC1=C/C(=N\OS(=O)(=O)c2ccccc2)C(C(C)C)=CC1=O`, for which the IC50 entry was “inactive”.

For `CSc1nnc(-c2ccco2)c(-c2ccco2)n1`, the IC50 entry was “inactive”.

On to `Cc1cc(C)cc(-n2nnc(C(=O)NCc3ccccc3)c2N)c1`, for which the IC50 entry is “inactive”.

Regarding `CCOC(=O)C1CCN(C(=O)COC(=O)CSc2ccc([N+](=O)[O-])cc2)CC1`, the IC50 result is “inactive”.

As to `Cc1ccccc1NC(=O)c1cc(N)ccc1N1CCCCC1`, the IC50 is 5.41 µM (active).

Regarding `O=[N+]([O-])c1ccc(-[n+]2ccc3ccccc3c2)c([N+](=O)[O-])c1`, the IC50 entry is “inactive”.

Turning to `O=C(c1cccs1)N1CCN(C(=O)C2CCCO2)CC1` (configuration not stated), the IC50 result is “inactive”.

For the compound `Nc1n[nH]c(=S)n1/N=C1/C(=O)Nc2ccccc21`, the half-inhibitory concentration (IC50) was 9.5 µM (active).

Take `N#Cc1c(NC(=O)CCC(=O)O)sc2c1CCCC2`: the IC50 result is “inactive”.

Take `Cc1c(CC(=O)N2CCN(C(=O)C3COc4ccccc4O3)CC2)c(=O)oc2c(O)c(O)ccc12` (configuration not stated): the concentration for half-maximal inhibition (IC50) was 5.3 µM (active).

For the compound `CC(=O)NS(=O)(=O)c1ccc(N=c2ssc3c2-c2cc(C)ccc2NC3(C)C)cc1`, the concentration for half-maximal inhibition (IC50) was 74.3 µM (active).

On to `COc1cc(/C=N/NC(=O)c2ccoc2C)cc(OC)c1O`, for which the IC50 is 18.5 µM (active).

In the case of `CCOC(=O)N1CCN(C(=O)c2ccc3c(SCC(=O)O)c4c(nc3c2)CCCC4)CC1`, the IC50 result is “inactive”.

For the compound `O=C1NC(=S)S/C1=C\c1ccc(SCc2ccccc2)o1`, the IC50 entry is “inactive”.

Regarding `CCC(=Nc1ccccc1O)C1=C(O)CC(c2ccccc2)CC1=O` (configuration not stated), the IC50 was 8.32 µM (active).

Regarding `O=C(N/N=C/c1ccc(O)c(O)c1)c1cc(-c2ccccc2)nc2ccccc12`, the 50% inhibitory concentration (IC50) was 36 µM (active).

For the compound `O=S(=O)(c1ccc(NC(=S)N/N=C/c2ccc(O)c(O)c2)cc1)N1CCOCC1`, the IC50 was 5.94 µM (active).

Turning to `C/C(=N/NC(=O)Cc1c(C)[nH][nH]c1=O)c1ccc(O)cc1`, the 50% inhibitory concentration (IC50) is 9.47 µM (active).

On to `Cc1ccc(S(=O)(=O)CCSC(=N)N)cc1`, for which the IC50 entry is “inactive”.

Turning to `O=C(O)C(c1ccccc1)N1C(=O)/C(=C\c2ccc(O)c(O)c2)SC1=S` (configuration not stated), the 50% inhibitory concentration (IC50) is 8.33 µM (active).

Consider `O=c1[nH]ncc(N/N=C\c2ccc(O)cc2O)c1Cl`, for which the IC50 was 6.23 µM (active).

With `O=C(CCl)Nc1ccc(N2CCCCCC2)cc1`, the half-inhibitory concentration (IC50) is 0.76 µM (active).

Take `COc1cc(Cn2c(-c3ccc(O)c(OC)c3)nc3ccccc32)ccc1O`: the IC50 was 0.9 µM (active).

On to `O=C1COc2ccc(C(=O)COC(=O)/C=C/c3ccc(Br)o3)cc2N1`, for which the IC50 result was “inactive”.

`C/C(=N\NC(=O)c1csc(C)c1C)c1ccc(C)s1`: the IC50 entry was “inactive”.

Regarding `C=CCOc1ccc(CNc2ccc3[nH]c(=O)[nH]c3c2)cc1OCC`, the IC50 was 3.26 µM (active).

For the compound `CN(C)/C=C(\C#N)C(=O)Nc1ccc(O)cc1F`, the half-inhibitory concentration (IC50) is 10.3 µM (active).

For the compound `CN(C)CCNC(=O)C(=O)Nc1ccc2c(c1)N(S(=O)(=O)c1cccs1)CCC2`, the IC50 result is “inactive”.

`O=c1[nH]c2cc3c(cc2cc1C(c1nnnn1CC1CCCO1)N1CCCCCC1)OCCO3` (configuration not stated): the IC50 result is “inactive”.

Regarding `CCOc1ccc(NCc2cccn2-c2nnc(N3CCC(C(=O)NCCCN4CC(C)CC(C)C4)CC3)s2)cc1` (configuration not stated), the IC50 was 7.15 µM (active).

On to `CCSC1(SCC)N=C(N)C2(C#N)C(c3ccc(OC)c(OC)c3OC)C12C#N` (configuration not stated), for which the IC50 is 96.4 µM (active).

On to `COc1c2ccoc2nc2c(OC)c(O)ccc12`, for which the half-inhibitory concentration (IC50) is 11.5 µM (active).

With `CSc1nc(-c2ccco2)nn1S(C)(=O)=O`, the IC50 result was “inactive”.

With `CC(C)Cn1c(N)c(C(=O)COC(=O)c2cc(-c3ccco3)nc3ccccc23)c(=O)n(C)c1=O`, the IC50 result was “inactive”.

On to `CCOc1cccc(=O)c2c(C)n(-c3ccc(C(=O)O)cc3)c(C)c12`, for which the IC50 result is “inactive”.

Regarding `Cc1cc(NC(=O)c2noc3c2CCCCC3)no1`, the IC50 entry is “inactive”.

Regarding `COc1cc(/C=C2/C(=O)ON=C2c2ccccc2)ccc1O`, the IC50 was 14.4 µM (active).

`COc1cc(/C=N/n2c(-c3n[nH]c4c3CCC4)n[nH]c2=S)cc(OC)c1O`: the 50% inhibitory concentration (IC50) is 8.78 µM (active).

With `COc1cc(C(=O)Nc2ccc(N(C)C)cc2)cc(OC)c1OC`, the IC50 is 5.06 µM (active).

With `CCN(CC)c1ccc(NC(=O)c2cc3c(OC)cccc3[nH]2)cc1`, the IC50 result is “inactive”.

In the case of `CCN(CC)S(=O)(=O)c1ccc(N/N=C/c2ccc(O)cc2)nc1`, the IC50 is 4.57 µM (active).

`Cc1nc2ccc(NC(=O)c3cc([N+](=O)[O-])cc([N+](=O)[O-])c3Cl)cc2s1`: the IC50 result is “inactive”.

For `N#CCSc1nc(-c2ccccc2)nc2ccccc12`, the IC50 entry was “inactive”.

As to `COC(=O)C1=C(O)/C(=C/c2cccc(OC)c2O)N=C1C`, the concentration for half-maximal inhibition (IC50) was 6.57 µM (active).

As for `CC[C@H](C)[C@H](NC(=O)c1ccccc1)C(=O)Nc1ccc(S(=O)(=O)Nc2cc(C)nc(C)n2)cc1`, the IC50 result was “inactive”.

`O=C(NC(=S)Nc1ccc(O)cc1)c1ccccc1Cl`: the 50% inhibitory concentration (IC50) was 2.31 µM (active).

Consider `COc1cccc(CN2CCN(Cc3nc(-c4cccs4)oc3C)CC2CCO)c1` (configuration not stated), for which the 50% inhibitory concentration (IC50) was < 1.56 µM (active).

Take `COC(=O)Nc1ccc(S(=O)(=O)N2CCCC(C(=O)N3CCOCC3)C2)cc1` (configuration not stated): the IC50 result is “inactive”.

With `c1coc(-c2nc3ccccc3nc2-c2ccco2)c1`, the IC50 entry was “inactive”.

Take `COCc1cc(CN2CCN(CCc3ccccc3)C(CCO)C2)ccc1OC` (configuration not stated): the IC50 entry is “inactive”.

`CC(C)(C)NC(=O)NC(=O)CN1CCN(c2ccc(O)cc2)CC1`: the IC50 is 4.89 µM (active).

Take `CC1=C(C#N)C(=O)NC(=O)/C1=C/c1ccc(-c2ccc(S(N)(=O)=O)cc2)o1`: the IC50 entry is “inactive”.

Regarding `CCOc1cc(/C=C2/NC(=O)N(CC(=O)OC)C2=O)ccc1O`, the IC50 is 5.19 µM (active).

For the compound `CNC(=S)NNC(=O)c1cc(C(C)(C)C)nn1Cc1ccc(F)cc1`, the IC50 entry was “inactive”.

As to `O=C(NCc1cccs1)Nc1cc(Cl)ccc1Cl`, the IC50 is 91.1 µM (active).

`CC(C)CCNC(=O)CCCc1ccccc1`: the IC50 result was “inactive”.

As to `Cn1cccc1/C=N/N1CCN(Cc2ccccc2)CC1`, the 50% inhibitory concentration (IC50) was 21 µM (active).

As for `COc1cc(/C=N/NS(=O)(=O)c2ccc(C)c([N+](=O)[O-])c2)ccc1O`, the half-inhibitory concentration (IC50) was 8.36 µM (active).

Regarding `CCOCCCn1c(SCC(=O)Nc2cc(OC)ccc2OC)nc2ccccc2c1=O`, the IC50 result is “inactive”.

With `O=c1[nH]c2ccccc2n2c(-c3ccccc3)nnc12`, the IC50 entry is “inactive”.

Regarding `Cc1ccc(C)c(S(=O)(=O)N2CCCCC2CCNC(=O)C(=O)NCc2ccco2)c1` (configuration not stated), the IC50 result is “inactive”.

As to `COc1ccc(N=Cc2c(O)cc(C)oc2=O)cc1`, the half-maximal inhibitory concentration (IC50) is 6.29 µM (active).

With `CCOC(=O)CN1C(=O)CC(c2ccc([N+](=O)[O-])cc2)C1=O` (configuration not stated), the IC50 entry is “inactive”.

As to `Cc1cc2cc3c(N)[nH]nc3nc2cc1C`, the IC50 is 6.68 µM (active).

As to `CN(C)c1ccc(NS(=O)(=O)c2cc3c4c(c2)CC(=O)N4CCC3)cc1`, the half-inhibitory concentration (IC50) was 1.83 µM (active).

For `O=C(N/N=C/c1ccc(O)cc1O)/C(=C/c1ccccc1)CCO`, the half-maximal inhibitory concentration (IC50) is 11.2 µM (active).

For the compound `COc1cc(-c2csc(C)n2)ccc1O`, the IC50 is 3.58 µM (active).

`Oc1ccc(NC(=S)Nc2ccccc2)cc1`: the IC50 is 4.74 µM (active) and 4.32 µM (active).

On to `O=C(COC(=O)COc1cccc(C(F)(F)F)c1)NC1CCCC1`, for which the IC50 result is “inactive”.
